Experimental data taken from PubChem BioAssay AID2588 (National Center for Advancing Translational Sciences (NCATS), 2010).
Several values for one entry are separate records, joined by “and”; a condition that tells them apart may be missing. Equal values may be shown once. Results filed as inconclusive are left out. Values without a mark were called inactive. Activity calls are given as the source filed them. Calls follow the shape of the dose curve; as a rule, active = well fitted inhibition curve with a large enough effect; inconclusive = small, poorly fitted or top-dose-only effect, or effect the other way; inactive = flat fitted curve, though single readings scatter.

molecular target: Lysosomal acid glucosylceramidase (Homo sapiens) (UniProt P04062); test: qHTS Assay for Inhibitors and Activators of N370S glucocerebrosidase as a Potential Chaperone Treatment of Gaucher Disease: Activity in Non-Mutant Spleen Homogenate Using a Red Fluorescent Substrate; conditions: red fluorogenic substrate GCase activity; series mostly up to 50.2 µM; activity change, negative = inhibition: at the top concentration
Text: NIH Chemical Genomics Center [NCGC]
NIH Molecular Libraries Probe Production Centers Network [MLPCN]
Assay Submitter (PI): Wei Zheng
Glucocerebrosidase (GC) catalyzes the hydrolysis of beta-glucocerebroside to glucose and ceramide in lysosomes. Mutations in the glucocerebrosidase gene result in Gaucher disease, an autosomal recessive lysosomal storage disorder. Many of the mutations encountered in patients with Gaucher disease are missense alterations that may cause misfolding, decreased stability and/or mistrafficking of this lysosomal protein. […] These inhibitors include iminosugar analogs and three non-iminosugar inhibitors identified from a previous HTS of 62,000 compounds with the wild type recombinant enzyme. However, the enhancement of enzyme activity by the chaperone action of an enzyme inhibitor must be balanced against the direct inhibition of the enzyme. An enzyme activator could also function as a chaperone by binding to the enzyme and helping to correct its misfolding and mistrafficking. While activators for GC have not yet been identified, they may have better therapeutic potential than inhibitors. Therefore the discovery and development of chemical activators may provide a new strategy for the chaperone therapy.
We have optimized a new assay using N370S mutant GC derived from the spleen of a Gaucher patient. […] In addition, the MLPCN compound library has expanded, which increases the chance of finding new and better probes.
This confirmation assay tests for compound activity in spleen homogenate containing wildtype enzyme using an alternate resorufin-based substrate.
NCGC Assay Protocol Summary:
This is a fluorogenic enzyme assay with resorufin-beta-D-glucopyranoside as the substrate and wildtype glucocerebrosidase from human spleen homogenate as the enzyme preparation. Upon the hydrolysis of this fluorogenic substrate, the resulting product, […] which can be detected by a standard fluorescence plate reader. Data were normalized to the controls for basal activity (without enzyme) and 100% activity (with enzyme). The AC50 values were determined from concentration-response data modeled with the standard Hill equation.
Assay buffer: 50 mM citric acid (titrated with potassium phosphate to pH 5.0), 100 mM potassium chloride, 10 mM sodium chloride, 1 mM magnesium chloride, 0.01% Tween-20.
1536-well assay protocol:
(1) Add 2 ul/well of spleen homogenate (27 ug final)
(2) Add 23 nL compounds in DMSO solution. The final titration was 0.5 nM to 58 uM.
(3) Add 2 ul of substrate (1 mM final)
(4) Incubate at 37C for 40 min.
(5) Add 2 ul stop solution (1M NaOH and 1M Glycine mixture, pH 10)
(6) Detect the assay plate in a ViewLux plate reader (PerkinElmer) with Ex=365 nm and Em=440nm.
Keywords: Glucocerebrosidase, beta-glucosidase, Gaucher Disease, pharmacological chaperone, chaperone therapy, high throughput screening, glucocerebrosidase inhibitor, MLSMR, MLSCN, NIH Roadmap, qHTS and NCGC

Chain of Lysosomal acid glucosylceramidase (Homo sapiens) (P04062 whole entry, looked up): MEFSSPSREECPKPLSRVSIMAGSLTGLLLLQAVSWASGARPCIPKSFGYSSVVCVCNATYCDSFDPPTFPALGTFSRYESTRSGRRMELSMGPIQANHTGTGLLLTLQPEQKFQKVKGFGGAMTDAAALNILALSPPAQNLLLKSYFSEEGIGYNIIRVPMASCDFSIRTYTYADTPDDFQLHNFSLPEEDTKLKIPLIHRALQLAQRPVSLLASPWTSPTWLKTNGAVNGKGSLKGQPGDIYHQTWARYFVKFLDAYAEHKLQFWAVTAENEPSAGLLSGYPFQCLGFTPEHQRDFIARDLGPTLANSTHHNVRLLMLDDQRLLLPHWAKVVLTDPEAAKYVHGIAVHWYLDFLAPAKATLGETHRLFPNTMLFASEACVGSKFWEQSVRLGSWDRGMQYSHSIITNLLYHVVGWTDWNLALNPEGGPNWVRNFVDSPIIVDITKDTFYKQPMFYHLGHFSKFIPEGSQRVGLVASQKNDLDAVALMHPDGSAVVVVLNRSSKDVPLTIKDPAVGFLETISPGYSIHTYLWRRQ

Row | Compound | Potency | activity change, negative = inhibition [%]
1 | Cc1cc(N2CCC(C)CC2)nc2ccc(NC(=O)C3CCC(C)CC3)cc12 (stereo not given) | 5.01 µM (active) | 
2 | Cc1cc(N2CCOCC2)nc2ccc(NC(=O)CCC(=O)NC3CCCCC3)cc12 |  | -9.8
3 | O=S(=O)(c1ccccc1C(F)(F)F)N1CCN(c2nc(-c3cccs3)nc3ccccc23)CC1 | 0.224 µM (active) | 
4 | O=S(=O)(c1ccccc1C(F)(F)F)N1CCN(c2nc(-c3ccccc3)nc3ccccc23)CC1 | 1 µM (active) | 
5 | O=S(=O)(c1ccc(F)cc1)N1CCN(c2nc(-c3ccc(F)cc3)nc3cc(Cl)ccc23)CC1 |  | -10.4
6 | O=C(Nc1cc(Br)ccc1O)c1cnn2c(C(F)F)cc(C3CC3)nc12 |  | 8.3
7 | CCN(CC)c1cc(C)c2cc(NC(=O)C3CCC(C)CC3)ccc2n1 (stereo not given) | 15.8 µM (active) | 
8 | O=C(COc1ccccc1C(=O)c1cnn(-c2ccccc2)c1)Nc1ccccc1 |  | -2.58
9 | O=S(=O)(c1ccc2ccccc2c1)N1CCN(c2nc(-c3cccs3)nc3ccccc23)CC1 | 0.251 µM (active) | 
10 | CCOC(=O)c1ccc(S(=O)(=O)N2CCN(c3nc(-c4cccs4)nc4ccccc34)CC2)cc1 | 0.794 µM (active) | 
11 | Cc1ccc(Cl)cc1NC(=O)c1ccccc1OCC(=O)Nc1ccc(Cl)cc1 |  | 27.3
12 | O=S(=O)(c1cccc(Cl)c1)N1CCN(c2nc(-c3cccs3)nc3ccccc23)CC1 | 1.26 µM (active) | 
13 | CCOc1ccc(N(CC(=O)NC2CCCCCC2)S(=O)(=O)c2c(C)[nH]c(=O)[nH]c2=O)cc1 | 1.41 µM (active) | 
14 | O=S(=O)(c1ccc(Cl)cc1)N1CCN(c2nc(-c3cccc(Br)c3)nc3ccccc23)CC1 |  | -11
15 | Cc1cc(C)n2ncc(C(=O)Nc3ccc(Cl)c(Cl)c3)c2n1 |  | 17.2
16 | O=S(=O)(c1ccc(F)cc1)N1CCN(c2nc(-c3cccs3)nc3ccccc23)CC1 | 0.794 µM (active) | 
17 | COc1ccc(S(=O)(=O)N2CCN(c3nc(-c4ccccc4)nc4ccccc34)CC2)cc1 | 2.51 µM (active) | 
18 | Cc1cc(C)cc(N(CC(=O)NC2CCC(C)CC2)S(=O)(=O)c2c(C)[nH]c(=O)[nH]c2=O)c1 (stereo not given) | 0.398 µM (active) | 
19 | Cc1cc(N2CCOCC2)nc2ccc(NC(=O)CCC3CCCC3)cc12 | 3.16 µM (active) | 
20 | N#Cc1ccccc1Sc1ccccc1C(=O)OCC(=O)NC12CC3CC(CC(C3)C1)C2 |  | -4.18

Row | Compound | Potency | activity change, negative = inhibition [%]
21 | O=c1cc(N2CCCCC2)c(-c2ccccc2)nn1Cc1c(Cl)cccc1Cl |  | 7.27
22 | O=S(=O)(c1ccc2c(c1)OCCO2)N1CCN(c2nc(-c3cccs3)nc3ccccc23)CC1 | 0.141 µM (active) | 
23 | O=S(=O)(c1ccc(Cl)cc1)N1CCN(c2nc(-c3cccs3)nc3ccccc23)CC1 | 1.58 µM (active) and 355 nM (active) | 
24 | CCC(C)NC(=O)COC(=O)c1ccccc1OCC(=O)Nc1ccc(Br)cc1 (stereo not given) |  | -9.29
25 | N=c1c2c(-c3ccccc3)c(-c3ccccc3)n(Cc3ccco3)c2ncn1CCCn1ccnc1 | 12.6 µM (active) | 
26 | COc1ccccc1NC(=O)COc1ccccc1C(=O)Nc1ccccc1 |  | 17
27 | COc1ccccc1OCC(=O)Nc1oc(-c2ccccc2)c(-c2ccccc2)c1C#N |  | 10.6
28 | O=S(=O)(c1ccc(F)cc1)N1CCN(c2nc(-c3cccs3)nc3cc(Cl)ccc23)CC1 |  | 0.766
29 | COc1ccc(-c2nc(N3CCN(S(=O)(=O)c4ccc(F)cc4)CC3)c3ccccc3n2)cc1 |  | -9.76
30 | Cc1cc(C)cc(N(CC(=O)NC2CCCCCC2)S(=O)(=O)c2c(C)[nH]c(=O)[nH]c2=O)c1 | 0.631 µM (active) | 
31 | O=S(=O)(c1ccccc1F)N1CCN(c2nc(-c3cccs3)nc3ccccc23)CC1 | 0.501 µM (active) | 
32 | O=S(=O)(c1ccc(C(F)(F)F)cc1)N1CCN(c2nc(-c3cccs3)nc3ccccc23)CC1 | 1.26 µM (active) | 
33 | CN(c1ccc(C(=O)Nc2nccs2)cc1)S(=O)(=O)c1ccccc1 | 35.5 µM (active) | 
34 | O=C(CSc1nccc(-c2cccs2)n1)Nc1cccc(Cl)c1 |  | -0.194
35 | O=S(=O)(c1cccc(C(F)(F)F)c1)N1CCN(c2nc(-c3cccs3)nc3ccccc23)CC1 | 0.794 µM (active) | 
36 | Cc1cc(C)n2ncc(C(=O)Nc3cccc(O)c3)c2n1 |  | 27.8
37 | O=S(=O)(c1ccc(F)cc1)N1CCN(c2nc(-c3ccccc3)nc3cc(Cl)ccc23)CC1 |  | -14.7
38 | Cc1cc(Nc2cccc(Cl)c2)nc2ccc(NC(=O)C3CCC(C)CC3)cc12 (stereo not given) |  | -7.54
39 | O=[N+]([O-])c1ccccc1S(=O)(=O)N1CCN(c2nc(-c3ccccc3)nc3ccccc23)CC1 | 4.47 µM (active) | 
40 | O=S(=O)(c1ccc(Cl)cc1)N1CCN(c2nc(-c3ccc(F)cc3)nc3cc(Cl)ccc23)CC1 |  | -4.14
